Records with an inconclusive call do not appear. Calls of active or inactive are those of the source. Calls follow the shape of the dose curve; as a rule, active = well fitted inhibition curve with a large enough effect; inconclusive = small, poorly fitted or top-dose-only effect; inactive = flat fitted curve, though single readings scatter.
Experiments:
[1] = system: CP262; test: qHTS profiling for inhibitors of Plasmodium falciparum proliferation (AID 504749); also: nearly all actives have a fitted effect of over 60% in size; details: P. falciparum in erythrocytes, SYBR Green DNA, 72 h; series mostly up to 28.7 µM
Method in brief: (§1)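 P. falciparum-infected erythrocytes (0.3% parasitemia, 2.5% hematocrit) incubated with compound 72 h at 37 C, 5% CO2. Parasite DNA detected by SYBR Green after lysis, overnight at room temperature; normalised to 0.29 uM artemisinin and DMSO.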

[2] = system: CP265; test: as above; details: P. falciparum in erythrocytes, SYBR Green DNA, 72 h; series mostly up to 28.7 µM
Method in brief: as §1

[3] = system: CP266; test: as above; details: P. falciparum in erythrocytes, SYBR Green DNA, 72 h; series mostly up to 28.7 µM
Method in brief: as §1

[4] = system: CP268; test: as above; details: P. falciparum in erythrocytes, SYBR Green DNA, 72 h; series mostly up to 28.7 µM
Method in brief: as §1

[5] = system: CP269; test: as above; details: P. falciparum in erythrocytes, SYBR Green DNA, 72 h; series mostly up to 28.7 µM
Method in brief: as §1

[6] = system: CP286; test: as above; details: P. falciparum in erythrocytes, SYBR Green DNA, 72 h; series mostly up to 28.7 µM
Method in brief: as §1

[7] = system: CP291; test: as above; details: P. falciparum in erythrocytes, SYBR Green DNA, 72 h; series mostly up to 28.7 µM
Method in brief: as §1

[8] = system: CP297; test: as above; details: P. falciparum in erythrocytes, SYBR Green DNA, 72 h; series mostly up to 28.7 µM
Method in brief: as §1

[9] = system: CP305; test: as above; details: P. falciparum in erythrocytes, SYBR Green DNA, 72 h; series mostly up to 28.7 µM
Method in brief: as §1

[10] = system: CP315; test: as above; details: P. falciparum in erythrocytes, SYBR Green DNA, 72 h; series mostly up to 28.7 µM
Method in brief: as §1

[11] = system: CP325; test: as above; details: P. falciparum in erythrocytes, SYBR Green DNA, 72 h; series mostly up to 28.7 µM
Method in brief: as §1

[12] = system: CP329; test: as above; details: P. falciparum in erythrocytes, SYBR Green DNA, 72 h; series mostly up to 28.7 µM
Method in brief: as §1

[13] = system: CP335; test: as above; details: P. falciparum in erythrocytes, SYBR Green DNA, 72 h; series mostly up to 28.7 µM
Method in brief: as §1

[14] = system: DFO2036; test: as above; details: P. falciparum in erythrocytes, SYBR Green DNA, 72 h; series mostly up to 28.7 µM
Method in brief: as §1

[15] = system: DIV14; test: as above; details: P. falciparum in erythrocytes, SYBR Green DNA, 72 h; series mostly up to 28.7 µM
Method in brief: as §1

[16] = system: DIV17; test: as above; details: P. falciparum in erythrocytes, SYBR Green DNA, 72 h; series mostly up to 28.7 µM
Method in brief: as §1

[17] = system: DIV30; test: as above; details: P. falciparum in erythrocytes, SYBR Green DNA, 72 h; series mostly up to 28.7 µM
Method in brief: as §1

[18] = system: Dd2; test: as above; details: P. falciparum in erythrocytes, SYBR Green DNA, 72 h; series mostly up to 28.7 µM
Method in brief: as §1

[19] = system: ECU; test: as above; details: P. falciparum in erythrocytes, SYBR Green DNA, 72 h; series mostly up to 28.7 µM
Method in brief: as §1

[20] = system: FAB9; test: as above; details: P. falciparum in erythrocytes, SYBR Green DNA, 72 h; series mostly up to 28.7 µM
Method in brief: as §1

[21] = system: GB4; test: as above; details: P. falciparum in erythrocytes, SYBR Green DNA, 72 h; series mostly up to 28.7 µM
Method in brief: as §1

[22] = system: HB3; test: as above; details: P. falciparum in erythrocytes, SYBR Green DNA, 72 h; series mostly up to 28.7 µM
Method in brief: as §1

[23] = system: ICS; test: as above; details: P. falciparum in erythrocytes, SYBR Green DNA, 72 h; series mostly up to 28.7 µM
Method in brief: as §1

[24] = system: JCK; test: as above; details: P. falciparum in erythrocytes, SYBR Green DNA, 72 h; series mostly up to 28.7 µM
Method in brief: as §1

[25] = system: N140; test: as above; details: P. falciparum in erythrocytes, SYBR Green DNA, 72 h; series mostly up to 28.7 µM
Method in brief: as §1

[26] = system: P93_24; test: as above; details: P. falciparum in erythrocytes, SYBR Green DNA, 72 h; series mostly up to 28.7 µM
Method in brief: as §1

[27] = system: P94_40; test: as above; details: P. falciparum in erythrocytes, SYBR Green DNA, 72 h; series mostly up to 28.7 µM
Method in brief: as §1

[28] = system: PAD; test: as above; details: P. falciparum in erythrocytes, SYBR Green DNA, 72 h; series mostly up to 28.7 µM
Method in brief: as §1

[29] = system: PC15; test: as above; details: P. falciparum in erythrocytes, SYBR Green DNA, 72 h; series mostly up to 28.7 µM
Method in brief: as §1

[30] = system: PC26; test: as above; details: P. falciparum in erythrocytes, SYBR Green DNA, 72 h; series mostly up to 28.7 µM
Method in brief: as §1

[31] = system: PC49; test: as above; details: P. falciparum in erythrocytes, SYBR Green DNA, 72 h; series mostly up to 28.7 µM
Method in brief: as §1

[32] = system: SC27B; test: as above; details: P. falciparum in erythrocytes, SYBR Green DNA, 72 h; series mostly up to 28.7 µM
Method in brief: as §1

[33] = system: TAB109; test: as above; details: P. falciparum in erythrocytes, SYBR Green DNA, 72 h; series mostly up to 28.7 µM
Method in brief: as §1

[34] = system: TAB113; test: as above; details: P. falciparum in erythrocytes, SYBR Green DNA, 72 h; series mostly up to 28.7 µM
Method in brief: as §1

[35] = system: TAB165; test: as above; details: P. falciparum in erythrocytes, SYBR Green DNA, 72 h; series mostly up to 28.7 µM
Method in brief: as §1

[36] = system: W2; test: as above; details: P. falciparum in erythrocytes, SYBR Green DNA, 72 h; series mostly up to 28.7 µM
Method in brief: as §1

[37] = system: astro; test: Drug repurposing screens with cells derived from glioblastoma tumor samples (AID 1345199); details: viability, ATP luminescence, 48 h; series mostly up to 45.9 µM; also: nearly all actives have a fitted effect of over 40% in size
Method in brief: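 Four patient lines of CD133+ GBM neurospheres were screened at several concentrations; hits were retested in those lines plus three slower-growing GBM lines, using 48-hour treatment and ATP-based viability.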

Measured: Potency

C[N+](C)(C)CC(=O)[O-]
inactive: [1] | [2] | [3] | [4] | [5] | [6] | [7] | [8] | [9] | [10] | [11] | [12] | [13] | [14] | [15] | [16] | [17] | [18] | [19] | [20] | [21] | [22] | [23] | [24] | [25] | [26] | [27] | [28] | [29] | [30] | [31] | [32] | [33] | [34] | [35] | [36] | [37]

Source: PubChem BioAssay (NCATS)
